The text below walks through data of paper PMC5540273 (PLoS ONE, 2017).

The Kd is the constant that tells how readily two partners part at equilibrium. A lower Kd goes with a tighter complex.

The test system of one experiment is T1, DRAK1.
T1 construct: gene STK17A

The subject of a further experiment is T2, ERK5.
T2 construct: gene MAPK7

In a further experiment the test system is T3, ERK1.
T3 construct: gene MAPK3

Another experiment relates to T4, ERK8.
T4 construct: gene MAPK15
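Further: kd values determined as follow-up on hits from a single-replicate KINOMEscan panel screen.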

For the compound `Clc1cc(Nc2ncnc3cc[nH]c23)ccc1OCc1ccccn1`, the Kd in the experiment with EGFR is 0.0084 µM; with ERBB2, 0.009 µM.
Turning to `Cl.c1ccc(Cn2ncc3cc(Nc4ncnc5ccccc45)ccc32)cc1` [GW273749], the values for the dissociation constant (Kd) with EGFR, with ERBB2 and in the experiment with ERBB4 were 0.0076 µM, 0.011 µM and 0.061 µM, respectively.
In the same order, the values of `OCCOCCn1ccc2ncnc(Nc3ccc(Oc4cccc(Cl)c4)c(Cl)c3)c21` are 0.0085 µM, 0.0029 µM and 0.077 µM.
On to `Cn1ccc2ncnc(Nc3ccc(Oc4cccc(Cl)c4)c(Cl)c3)c21`, for which the Kd in the experiment with EGFR is 0.0043 µM; in the experiment on EPHA7 it was above 10 µM; with EPHA8, above 10 µM; with ERBB2, 0.0012 µM; with ERBB4 it was 0.074 µM.
Consider `Fc1cccc(COc2ccc(Nc3ncnc4cc[nH]c34)cc2Cl)c1`, for which the figures for the Kd in the experiment with EGFR, with ERBB2 and in the experiment on ERBB4 were 0.0013 µM, 0.0022 µM and 0.32 µM, respectively.
For `Cl.Fc1ccccc1COc1ccc(Nc2ncnc3ccc(-c4nnc(C(F)(F)F)o4)cc23)cc1Cl` [GW424170], the Kd in the experiment on EGFR is 0.043 µM; in the experiment on ERBB2 it was 0.11 µM.
With `Nc1nc(-c2ccc3c(N)n[nH]c3c2)cc(N2CCCCC2)n1` [GSK2228768], binding with DRAK1 was put at a Kd of 0.11 µM.
For `CC(C)(C)c1ccc(-n2cnc3c(N)ncnc32)cc1` [SKF-97263], the Kd in the experiment on DRAK1 was determined as 0.45 µM. Compared with the last compound, the Kd is about 4.1-fold higher.
The compound `NC(=O)c1sc(-n2cnc3ccccc32)cc1OCc1ccccc1F` [GSK1024306] had a Kd in the experiment with EGFR of 1.3 µM.
Turning to `CC(C)(C)OC(=O)NC1CCCN(c2cc(-c3ccc4c(N)n[nH]c4c3)nc(N)n2)C1` (stereo not shown) [GSK2286096], the Kd with DRAK1 is 0.13 µM; in the experiment on DYRK1B, above 10 µM; in the experiment on DYRK2 it was 0.44 µM; in the experiment with EPHB2, above 10 µM.
`COc1ccc(Nc2nccc(N3CCC(NC(=O)c4cccc(NC(C)=O)c4)C3)n2)cc1` (stereo not shown) [GSK1379732] had a Kd in the experiment with DYRK1B above 10 µM.
`CS(=O)(=O)CCNCc1ccc(-c2ccc3ncnc(Nc4ccc(OCc5ccccc5)c(Cl)c4)c3c2)o1.Cl` [GW574783]: the dissociation constant Kd is 0.00082 µM in the experiment with EGFR, 0.0028 µM in the experiment on ERBB2 and 0.028 µM with ERBB4.
Consider `Cl.O=S(=O)(c1cccc(F)c1)c1ccc(Nc2ncnc3cc(Br)sc23)cc1Cl` [GSK306886], for which the Kd amounted to 0.061 µM with EGFR and 0.095 µM with ERBB2.
As to `CS(=O)(=O)CCNCc1nc(-c2ccc3ncnc(Nc4ccc(OCc5cccc(F)c5)c(Cl)c4)c3c2)cs1.Cl` [GW583340], the Kd with EGFR was 0.00069 µM; in the experiment on ERBB2 it was 0.0059 µM; in the experiment on ERBB4, 0.026 µM.
`Cc1cc(N2CCC(NS(=O)(=O)c3ccc(F)cc3)CC2)nc(Nc2cccc(C#N)c2)n1.O=C(O)C(F)(F)F` [GSK1653537]: in the experiment on DYRK1B, the Kd amounted to 2.8 µM.
Consider `COc1cc2c(Nc3cccc(NC(=O)c4ccccc4)c3)ncnc2cc1OCCCN1CCOCC1` [GSK223810], for which the Kd in the experiment with EGFR was determined as 1.4 µM.
For `Nc1n[nH]c2nnc(-c3ccccc3)cc12` [SB-517389], the equilibrium dissociation constant (Kd) with DYRK1B is 7 µM; in the experiment with EPHB2, above 10 µM.
In the experiment on DRAK1, `C[C@H]1CC[C@@H](C(=O)Nc2ccccc2)CN1c1cc(-c2ccc3c(N)n[nH]c3c2)nc(N)n1` [GSK2283293] had a Kd of 0.011 µM.
As for `Fc1cccc(COc2ccc(Nc3ncnc4nn5ccccc5c34)cc2Cl)c1` [GW689066], the Kd with DRAK1 was above 10 µM; with ERBB2 it was 0.024 µM; with ERBB4, 0.16 µM.
In the experiment on EGFR, `N#Cc1ccc(Oc2ccc(Nc3ncnc4cc[nH]c34)cc2Cl)cc1` displayed a Kd of 0.097 µM. That is a double-digit nanomolar value.
Take `Oc1ccc2ncnc(Nc3ccc(OCc4ccccc4)cc3)c2c1` [GI262866]: the Kd stood at 0.0093 µM with EGFR and 0.027 µM with ERBB2.
On to `CCn1c(-c2ccncc2)nc2cnccc21` [SB-735216], for which the Kd with EPHA3 is above 10 µM.
`Cl.c1ccc(Cn2ccc3cc(Nc4ncnc5ccccc45)ccc32)cc1` [GW275568]: the dissociation constant (Kd) with EGFR came out at 0.005 µM; with ERBB2 it was 0.014 µM; with ERBB4, 0.14 µM.
In the experiment with ERK5, `Cc1ccc(NC(=O)c2cccc(C#N)c2)cc1-c1ccc(C(=O)Nc2ccncc2)cc1` [GSK1398463] showed a Kd above 10 µM.
As to `COc1cc2ncnc(Nc3ccc(OCc4ccccc4Br)c(Cl)c3)c2cc1OC.Cl` [GI261590], the results for the Kd in the experiment on EGFR, with ERBB2 and with ERBB4 were 0.0024 µM, 0.017 µM and 0.027 µM, respectively.
Take `O=c1cc(N2CCOCC2)nc2n(Cc3cccc(Cl)c3)ccn12` [GSK2296823]: the Kd in the experiment with EPHA3 and in the experiment on ERBB4 was above 10 µM each time.
`O=C(Nc1ccccc1F)NC1CCN(c2ccnc(Nc3ccc(F)cc3)n2)C1` (stereo not shown) [GSK1379722] yielded a Kd in the experiment with ERK1 above 10 µM.
In the experiment with EPHB6, `CCc1nc(-c2cccc(N(C)S(=O)(=O)c3ccccc3)c2)c(-c2ccnc(Nc3ccc(N4CCN(C(C)=O)CC4)nc3)n2)s1` [GSK1645895] returned a Kd of 0.024 µM.
In the case of `O=C(CCO)NCCn1ccc2ncnc(Nc3ccc(Oc4cccc(C(F)(F)F)c4)c(Cl)c3)c21`, the dissociation constant (Kd) worked out at 0.0023 µM in the experiment with EGFR, 0.00088 µM in the experiment on ERBB2 and 0.1 µM in the experiment with ERBB4.
In the case of `CCC(CC)(CC)n1cnc2c(N)ncnc21` [SKF-97620], the Kd with EPHA2 was above 10 µM.
For the compound `O=C(Nc1ccccc1)Nc1ccc(Oc2ccc3nccn3n2)cc1`, the Kd with ERN1 was above 10 µM.
Regarding `c1ccc(-c2ccc3c(-c4ccnc(Nc5ccc6c(c5)OCCO6)n4)cnn3n2)cc1` [GW818941], the Kd in the experiment on ERK8 amounted to 0.67 µM.
Consider `Cc1ccc(C)c(NC(=O)NCCNc2ccnc(Nc3ccc(F)cc3)n2)c1` [GSK1379878], for which the equilibrium dissociation constant (Kd) in the experiment on ERK5 was above 10 µM.
